Assay outcomes deposited in PubChem by National Center for Advancing Translational Sciences (NCATS).
KB-V1 cytotox = KB-V1 MDR subline cytotoxicity. hit rate 3.4% among 400,000. Potency, µM (doses to about 46.1 µM), usual class: cytotoxic. KB-V1 MDR cells viability, CellTiter-Glo, 72 h; note: % is set by controls: 0 for no effect and ±100 for the full control effect; nearly all actives have a fitted effect of over 60% in size
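Following 72 h at 37 degrees C with compound, KB-V1 cell viability was read by CellTiter-Glo luminescence, medium being phenol-red-free DMEM plus 10% FBS; concentration-response parameters came from normalized, curve-fitted qHTS data.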
S2 tox = reduces viability in counter-screen for ATXN expression inhibitors. S2 cells (HEK-293 line with an ATXN2-luciferase reporter) viability, CellTiter-Fluor protease fluorescence, 24 h. Potency, µM (titrated, usually from 56.7 µM), actives largely listed as cytotoxic. hit rate 0.49% among 400,000. AID 651635; note: nearly all actives have a fitted effect of over 40% in size
KB-3-1 cytotox = KB-3-1 parental cell cytotoxicity; KB-3-1 viability, CellTiter-Glo ATP luminescence, 72 h; Potency, µM (doses to about 46.1 µM), usual class: cytotoxic; hit rate 1.4% among 400,000; AID 1347075; note: % is set by controls: 0 for no effect and ±100 for the full control effect; nearly all actives have a fitted effect of over 60% in size
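Using CellTiter-Glo luminescence, growth of non-resistant KB-3-1 adenocarcinoma cells is assessed 72 h after pin-tool compound addition at 37 °C. Normalized responses across the concentration series yield fitted curves.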
TGFb inhibitor = inhibitors of TGF-b signaling | HepG2 CAGA-GFP TGF-b/SMAD3 reporter, GFP fluorescence, 18 h; TGF-beta stimulated, 500 pg/mL final | Potency, µM (titrated, usually from 46.1 µM), without a hit: top-dose activity, negative = inhibition, actives largely listed as inhibitors | hit rate 1.2% among 410,000 | AID 588855; note: % is set by controls: 0 for no effect and ±100 for the full control effect; nearly all actives have a fitted effect of over 65% in size
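HEPG2 CAGA-GFP cells (1000/well, DMEM with 1% FBS) were pre-incubated 2 h at 37 degrees C, given compound by pin tool, then stimulated with TGF-beta at 500 pg/mL final for 18 h before per-cell GFP fluorescence imaging.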
HepG2 tox = counter-screen for TGF-b inhibitors: cytotoxicity in HepG2 cells | HepG2 CAGA-GFP viability, ATP luminescence, 18 h | Potency, µM (titrated, usually from 46.1 µM), without a hit: top-dose activity change, negative = cytotoxicity, most hits filed as cytotoxic | hit rate 0.76% among 410,000 | AID 588856
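CellTiter-Glo luminescence gave cytotoxicity after 18 hours at 37 degrees C. The cells were HepG2 CAGA-GFP in 1% FBS DMEM, stimulated with 500 pg/mL TGF-beta after compound addition. %Activity was normalised to no-cell wells (complete cell-killing) and DMSO (no toxicity), and curves were fitted and classified.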
ATXN2 expr inh = reduces ATXN2 reporter expression in HEK-293 cells. Potency, µM (highest dose often 57 µM), inactives show at the top dose activity change, negative = inhibition, actives largely listed as inhibitors. HEK-293 ATXN2-luciferase reporter, luminescence, 24 h. hit rate 0.72% among 360,000. AID 1745845; note: % is set by controls: 0 for no effect and ±100 for the full control effect; nearly all actives have a fitted effect of over 55% in size
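ATXN2-luciferase reporter cells (luciferase flanked by upstream and downstream ATXN2 gene portions) were treated 24 h at 37 °C with compounds at up to 57 uM. SteadyGlo luminescence gave expression; GF-AFC fluorescence gave viability.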
Active calls of the source: *. In the library only some 5.9% were active in any assay of this set; here they are far more common. Calls come from the whole dose curve; as a rule, active = well fitted curve in the direction sought with a large enough effect; inconclusive = small, poorly fitted or top-dose-only effect, or another doubt; inactive = no such curve, though single readings can be large; an effect the other way counts as inactive or inconclusive. Potency is the fitted concentration of half-maximal effect.

Screening COc1ccccc1-c1ccc2c(c1)C(C)(Cc1cccc(F)c1)C(=O)N2 (stereo not given) returned KB-V1 cytotox 21µM*, S2 tox inactive, KB-3-1 cytotox inconclusive, TGFb inhibitor inconclusive, HepG2 tox -23% and ATXN2 expr inh inconclusive.
Screening Cc1ccc(Nc2cc(C)nc(NCc3ccccc3)n2)cc1 returned KB-V1 cytotox 12µM*, S2 tox inactive, KB-3-1 cytotox inconclusive, TGFb inhibitor inconclusive and HepG2 tox -111%.
CCn1cc(S(=O)(=O)c2ccc(C)cc2)[nH]c1=O was read as KB-V1 cytotox inactive, S2 tox inactive, KB-3-1 cytotox inactive, TGFb inhibitor 11%, HepG2 tox 12% and ATXN2 expr inh 1%.
CCOC(=O)[C@]12CCCC=C1N(Cc1cccc3ccccc13)C(=O)[C@H](CC(=O)N1CCCC1)C2 was read as KB-V1 cytotox 9.2µM*, S2 tox inconclusive, KB-3-1 cytotox inactive and ATXN2 expr inh -18%.
Screening Brc1ccc2ncnc(Nc3ccc(N4CCOCC4)cc3)c2c1 returned KB-V1 cytotox 2.9µM*, S2 tox inactive, KB-3-1 cytotox inconclusive, TGFb inhibitor 4%, HepG2 tox -9% and ATXN2 expr inh 30%.
`NCCCNCCCCNC(=O)C(O)NC(=O)CCCCCCN=C(N)N` (stereo not given) gave S2 tox inactive.
`CC(=O)Nc1nc2c(s1)CCc1ccccc1-2` gave KB-V1 cytotox inconclusive, S2 tox inconclusive, KB-3-1 cytotox inactive, TGFb inhibitor -5% and HepG2 tox 1%.
For CC1(C(=O)Nc2cccc3cccnc23)CCN1Cc1cccc2c1OCO2 (stereo not given) the results were KB-V1 cytotox inconclusive, S2 tox 14µM*, KB-3-1 cytotox inconclusive, TGFb inhibitor inconclusive, HepG2 tox -49% and ATXN2 expr inh 6.3µM*.
Screening Cc1cc(C(=O)Nn2c(C3CCCCC3)nc3ccccc3c2=O)ccc1[N+](=O)[O-] returned KB-V1 cytotox inactive, S2 tox inconclusive, KB-3-1 cytotox inactive, TGFb inhibitor 20µM* and HepG2 tox -54%.
Screening CCc1ccc(OCC(=O)N(Cc2ccc(Cl)cc2)C2CCS(=O)(=O)C2)cc1 (stereo not given) returned KB-V1 cytotox inactive, S2 tox inactive, KB-3-1 cytotox inactive, TGFb inhibitor -8%, HepG2 tox -83% and ATXN2 expr inh inconclusive.
COCCN(Cc1ccccc1)C(=O)c1ccc2c(=O)n3c(nc2c1)CCC3 was read as KB-V1 cytotox inactive, S2 tox inactive, KB-3-1 cytotox inactive, TGFb inhibitor 0%, HepG2 tox 4% and ATXN2 expr inh 0%.
For Cc1nc2c(OCc3cccc(Cl)c3)cccn2c1N(C)Cc1cccs1 the results were KB-V1 cytotox 18µM*, S2 tox inconclusive, KB-3-1 cytotox inconclusive, TGFb inhibitor inconclusive, HepG2 tox 11µM* and ATXN2 expr inh inconclusive.
`O=C(Nc1ccc(Nc2ccncc2)cc1)c1ccc([N+](=O)[O-])cc1` gave KB-V1 cytotox inactive, S2 tox inconclusive, KB-3-1 cytotox inactive, TGFb inhibitor 18µM* and HepG2 tox 18µM*.
`CCOC(=O)c1ccccc1NC(=O)C1CCCO1` (stereo not given) gave KB-V1 cytotox inactive, S2 tox inactive, KB-3-1 cytotox inactive, TGFb inhibitor -4%, HepG2 tox -33% and ATXN2 expr inh -6%.
C#CCNC(=O)C[C@@H]1C[C@@]2(C(=O)OC)CC(C)(C)CC=C2N(Cc2cccc3ccccc23)C1=O was read as KB-V1 cytotox 23µM* and KB-3-1 cytotox inconclusive.
COc1ccc(OCC(O)CN2CCCCCC2)cc1 (stereo not given) was read as KB-V1 cytotox inconclusive, S2 tox inactive, KB-3-1 cytotox inactive, TGFb inhibitor -6%, HepG2 tox 9% and ATXN2 expr inh -7%.
For O=C(CSc1nnc(-c2ccccc2)o1)Nc1ccccc1F the results were KB-V1 cytotox inconclusive, S2 tox inactive, KB-3-1 cytotox inactive, TGFb inhibitor 2%, HepG2 tox -68% and ATXN2 expr inh inconclusive.
c1ccc(-c2csc(N3CCOCC3)n2)cc1 was read as KB-V1 cytotox inactive, S2 tox inactive, KB-3-1 cytotox inactive, TGFb inhibitor -13%, HepG2 tox -18% and ATXN2 expr inh 71%.
`CNC(=O)C1(C)Cc2c(-c3ccc4c(c3)OCO4)ccnc2O1` (stereo not given) gave KB-V1 cytotox inactive, S2 tox inactive, KB-3-1 cytotox inactive, TGFb inhibitor 1%, HepG2 tox -28% and ATXN2 expr inh 3%.
Screening CC(C)OCCCNC(=O)Cn1c(-c2cccs2)cc2cc(F)ccc21 returned KB-V1 cytotox inactive, S2 tox inconclusive, KB-3-1 cytotox inactive, TGFb inhibitor inconclusive, HepG2 tox -22% and ATXN2 expr inh -28%.
For O=C1c2ccccc2OC2(C=Cc3ccccc3O2)N1Cc1ccccc1 (stereo not given) the results were KB-V1 cytotox 4.1µM*, S2 tox inactive, KB-3-1 cytotox inconclusive, TGFb inhibitor -1%, HepG2 tox 1% and ATXN2 expr inh -26%.
CC12CCC(C(=O)Nc3ccccc3Cl)(C(Br)C1=O)C2(C)C (stereo not given) was read as KB-V1 cytotox 13µM*, S2 tox inactive, KB-3-1 cytotox inactive, TGFb inhibitor -6%, HepG2 tox -24% and ATXN2 expr inh 7%.
`CCc1nc2ccc(C(=O)N3CCN(c4ccccc4)CC3)cc2nc1CC` gave KB-V1 cytotox inactive, S2 tox inactive, KB-3-1 cytotox inactive, TGFb inhibitor inconclusive, HepG2 tox 4% and ATXN2 expr inh -11%.
For COc1cc(C#Cc2c(-c3cncn3C)n(C)c3ccc(-c4cnc(OC)nc4)cc23)cc(OC)c1 the results were KB-V1 cytotox inconclusive, S2 tox inactive, KB-3-1 cytotox inconclusive, TGFb inhibitor inconclusive, HepG2 tox -36% and ATXN2 expr inh 20µM*.
